Measured values reported in the supplement of paper PMC10849652.
About 8,800 targets were measured; listed, in parts, are those with a hit and a random draw of the rest. About 0.5% of all pairs of compound and target were hits.

Columns and labels:
Experiment in all cases: log2 fold change, soluble protein after heating vs DMSO (PISA); higher = thermal stabilisation; K562 lysate, 10 uM; active = over 0.2 and 3.5 SD of the protein, either way, in both replicates (recomputed)
[1] = compound: C1=CC=C(C=C1)[C@H](COC2=CC3=C(C=C2)NC(=O)N3)NC(=O)C4=CC=CN(C4=O)CC5=CC(=C(C=C5)F)F
Procedure, shortened: (§1)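 To prepare the extract, K562 pellets were dounce-homogenised in PBS pH 7.4 with 1 mM MgCl2, giving crude material at 1 mg/mL protein. This was treated with 10 μM compound for 30 min, then heated in aliquots for 3 min over 48°C-58°C before pooling and addition of NP-40 to 0.5% at 4°C. Centrifugation at 21,000xg for 90 min left soluble protein in the supernatant, which TMTpro 16plex LC-MS/MS quantified with equalised channel sums. Results are log-two fold changes in thermal stability compared with solvent controls, from duplicates.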

[2] = compound: CC1=C(SC2=C1C(=N[C@H](C3=NN=C(N32)C)CC(=O)N)C4=CC=C(C=C4)Cl)C
Procedure, shortened: as §1

[3] = compound: CC1=C2C(=CC=C1)N=C(N(C2=O)C3=CC=CC=C3C)CN4C=NC5=C(N=CN=C54)N
Procedure, shortened: as §1

[4] = compound: Cc1sc2c(c1C)C(c1ccc(Cl)cc1)=N[C@@H](CC(=O)OC(C)(C)C)c1nnc(C)n1-2
Procedure, shortened: as §1

[5] = compound: c1ccc([C@@H]2C[C@H]2NC2CCNCC2)cc1
Procedure, shortened: as §1

Measured: log2 fold change

CKAP2 (UniProt Q8WWK9)
Sequence of UniProt Q8WWK9 (Q8WWK9 whole entry, looked up): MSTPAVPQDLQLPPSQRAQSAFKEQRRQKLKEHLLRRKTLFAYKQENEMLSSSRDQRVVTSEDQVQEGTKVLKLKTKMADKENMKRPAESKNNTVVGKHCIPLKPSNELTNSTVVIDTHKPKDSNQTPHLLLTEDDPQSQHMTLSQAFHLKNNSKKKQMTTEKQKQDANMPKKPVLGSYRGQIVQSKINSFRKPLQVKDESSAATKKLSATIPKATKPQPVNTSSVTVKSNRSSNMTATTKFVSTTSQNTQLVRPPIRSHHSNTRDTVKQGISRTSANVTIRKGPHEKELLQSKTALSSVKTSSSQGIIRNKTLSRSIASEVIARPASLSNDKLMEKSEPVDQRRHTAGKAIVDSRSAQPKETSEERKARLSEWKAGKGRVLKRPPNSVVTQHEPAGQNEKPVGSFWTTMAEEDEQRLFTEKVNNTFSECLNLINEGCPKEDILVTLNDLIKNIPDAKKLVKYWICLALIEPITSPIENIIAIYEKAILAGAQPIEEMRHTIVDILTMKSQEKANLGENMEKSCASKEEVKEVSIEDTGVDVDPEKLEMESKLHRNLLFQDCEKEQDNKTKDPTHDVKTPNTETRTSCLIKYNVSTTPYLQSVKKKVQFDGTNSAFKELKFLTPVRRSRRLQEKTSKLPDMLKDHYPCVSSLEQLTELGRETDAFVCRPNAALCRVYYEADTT
inactive: [1] 0.052 | [2] 0.066 | [3] 0.001 | [4] -0.003 | [5] -0.021

CLIC2 (UniProt O15247)
inactive: [1] -0.022 | [2] 0.033 | [3] 0 | [4] 0.017 | [5] 0.029

DNM2 (UniProt P50570)
inactive: [1] -0.01 | [2] 0.038 | [3] 0.035 | [4] 0.05 | [5] 0.057

CSTF2 (UniProt P33240)
Sequence of UniProt P33240 (P33240 whole entry, looked up): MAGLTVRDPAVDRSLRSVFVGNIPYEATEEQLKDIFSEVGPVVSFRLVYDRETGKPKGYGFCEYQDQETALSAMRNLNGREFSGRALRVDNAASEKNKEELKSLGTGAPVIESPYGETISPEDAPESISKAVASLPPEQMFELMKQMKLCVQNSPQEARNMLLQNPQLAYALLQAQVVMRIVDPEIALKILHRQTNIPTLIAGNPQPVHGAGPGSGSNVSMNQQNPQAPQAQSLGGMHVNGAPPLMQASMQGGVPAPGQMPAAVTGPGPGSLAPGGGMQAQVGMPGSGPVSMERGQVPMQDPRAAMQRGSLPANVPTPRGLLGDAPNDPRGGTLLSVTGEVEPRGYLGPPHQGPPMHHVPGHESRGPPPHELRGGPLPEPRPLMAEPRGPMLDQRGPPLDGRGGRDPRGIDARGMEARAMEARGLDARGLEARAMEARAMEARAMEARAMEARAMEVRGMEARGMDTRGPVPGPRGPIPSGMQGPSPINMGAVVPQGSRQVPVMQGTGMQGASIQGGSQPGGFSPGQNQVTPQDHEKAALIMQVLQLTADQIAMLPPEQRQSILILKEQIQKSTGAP
inactive: [1] -0.027 | [2] 0.021 | [3] 0.055 | [4] -0.032 | [5] 0.01

CLCN3 isoform 2 (UniProt P51790)
Sequence of UniProt P51790 (P51790 whole entry, looked up): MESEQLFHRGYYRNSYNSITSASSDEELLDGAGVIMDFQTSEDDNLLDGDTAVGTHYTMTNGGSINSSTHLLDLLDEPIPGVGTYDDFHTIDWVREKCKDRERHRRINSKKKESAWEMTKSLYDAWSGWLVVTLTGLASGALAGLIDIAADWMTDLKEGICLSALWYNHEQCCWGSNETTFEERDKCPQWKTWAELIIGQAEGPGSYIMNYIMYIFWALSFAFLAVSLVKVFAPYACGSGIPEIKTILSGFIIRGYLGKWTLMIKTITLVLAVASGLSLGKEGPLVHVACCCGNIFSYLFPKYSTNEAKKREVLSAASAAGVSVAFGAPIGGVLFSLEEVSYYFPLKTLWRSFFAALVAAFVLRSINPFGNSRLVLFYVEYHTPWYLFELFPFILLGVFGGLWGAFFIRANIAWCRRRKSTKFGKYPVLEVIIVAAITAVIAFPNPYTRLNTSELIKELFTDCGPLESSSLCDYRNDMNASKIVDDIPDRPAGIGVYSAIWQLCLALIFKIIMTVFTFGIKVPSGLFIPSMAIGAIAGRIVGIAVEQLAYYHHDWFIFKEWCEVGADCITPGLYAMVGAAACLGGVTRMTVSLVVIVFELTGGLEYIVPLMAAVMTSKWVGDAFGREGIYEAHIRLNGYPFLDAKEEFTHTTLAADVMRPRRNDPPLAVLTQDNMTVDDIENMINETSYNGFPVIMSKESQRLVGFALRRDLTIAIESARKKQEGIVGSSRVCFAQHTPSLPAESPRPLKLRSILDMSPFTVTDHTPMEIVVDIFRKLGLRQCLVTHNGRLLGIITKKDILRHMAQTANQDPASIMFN
inactive: [1] 0.033 | [2] 0.017 | [3] 0.053 | [4] -0.015 | [5] 0.033

DPM1 (UniProt O60762)
inactive: [1] -0.01 | [2] 0.048 | [3] 0.022 | [4] 0.073 | [5] 0.093

CORO7 isoform 3 (UniProt P57737)
inactive: [1] -0.003 | [2] -0.006 | [3] 0.033 | [4] 0.018 | [5] 0.036

COG7 (UniProt P83436)
inactive: [1] -0.026 | [2] 0.026 | [3] 0.01 | [4] -0.034 | [5] 0.012

CXorf38 (UniProt Q8TB03)
inactive: [1] 0.021 | [2] 0.007 | [3] -0.021 | [4] -0.004 | [5] 0.031

CSNK1A1 (UniProt P48729)
Sequence of UniProt P48729 (P48729 whole entry, looked up): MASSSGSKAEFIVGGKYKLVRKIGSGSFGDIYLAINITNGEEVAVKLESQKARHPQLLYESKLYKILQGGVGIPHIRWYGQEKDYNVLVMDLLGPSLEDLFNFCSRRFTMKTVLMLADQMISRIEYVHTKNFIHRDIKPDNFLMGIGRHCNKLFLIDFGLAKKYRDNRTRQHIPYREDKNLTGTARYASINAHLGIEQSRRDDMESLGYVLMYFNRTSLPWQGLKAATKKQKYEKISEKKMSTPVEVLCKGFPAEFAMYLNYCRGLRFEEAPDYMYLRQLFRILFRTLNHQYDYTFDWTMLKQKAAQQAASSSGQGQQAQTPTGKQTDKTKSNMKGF
inactive: [1] -0.027 | [2] 0.007 | [3] -0.033 | [4] 0.025 | [5] -0.044

CSNK1D (UniProt P48730)
inactive: [1] -0.027 | [2] 0.014 | [3] -0.127 | [4] -0.026 | [5] 0.025

CLPB isoform 2 (UniProt Q9H078)
Sequence of UniProt Q9H078 (Q9H078 whole entry, looked up): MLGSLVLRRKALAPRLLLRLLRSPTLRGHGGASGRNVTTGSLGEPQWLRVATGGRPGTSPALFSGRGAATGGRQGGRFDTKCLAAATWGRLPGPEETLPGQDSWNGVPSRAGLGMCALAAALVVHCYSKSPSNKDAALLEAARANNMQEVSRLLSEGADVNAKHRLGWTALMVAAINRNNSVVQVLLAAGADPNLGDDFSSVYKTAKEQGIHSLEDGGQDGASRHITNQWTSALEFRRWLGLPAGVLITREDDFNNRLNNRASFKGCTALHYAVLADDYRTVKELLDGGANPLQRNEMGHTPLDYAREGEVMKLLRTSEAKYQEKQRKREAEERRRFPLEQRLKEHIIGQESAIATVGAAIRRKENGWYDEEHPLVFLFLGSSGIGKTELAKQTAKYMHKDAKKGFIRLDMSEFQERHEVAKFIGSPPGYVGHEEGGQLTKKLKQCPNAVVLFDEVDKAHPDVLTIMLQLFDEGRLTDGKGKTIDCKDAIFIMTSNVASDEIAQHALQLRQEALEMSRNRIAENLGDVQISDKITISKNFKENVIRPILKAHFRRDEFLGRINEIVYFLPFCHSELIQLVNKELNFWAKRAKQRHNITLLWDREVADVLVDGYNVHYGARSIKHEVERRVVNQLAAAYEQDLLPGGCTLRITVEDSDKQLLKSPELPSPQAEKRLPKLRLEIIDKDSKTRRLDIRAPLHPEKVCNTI
inactive: [1] -0.031 | [2] -0.012 | [3] 0 | [4] 0.094 | [5] 0.079

DDB2 (UniProt Q92466)
Sequence of UniProt Q92466 (Q92466 whole entry, looked up): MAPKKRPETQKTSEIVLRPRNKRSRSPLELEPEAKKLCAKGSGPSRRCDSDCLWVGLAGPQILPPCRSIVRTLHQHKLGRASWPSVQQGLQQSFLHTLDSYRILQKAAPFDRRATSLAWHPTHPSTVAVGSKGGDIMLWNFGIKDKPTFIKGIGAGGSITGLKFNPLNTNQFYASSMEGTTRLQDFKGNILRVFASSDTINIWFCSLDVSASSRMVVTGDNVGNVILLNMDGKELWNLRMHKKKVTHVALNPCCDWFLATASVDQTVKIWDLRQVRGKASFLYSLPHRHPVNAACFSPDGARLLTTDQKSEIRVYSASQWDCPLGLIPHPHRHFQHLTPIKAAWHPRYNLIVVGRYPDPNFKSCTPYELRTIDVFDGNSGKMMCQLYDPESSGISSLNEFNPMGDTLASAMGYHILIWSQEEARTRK
inactive: [1] -0.025 | [2] -0.026 | [3] 0.034 | [4] -0.027 | [5] 0.006

CKAP5 (UniProt Q14008)
inactive: [1] -0.008 | [2] -0.019 | [3] 0.01 | [4] 0.014 | [5] 0.048

CSNK2A1 (UniProt P68400)
Sequence of UniProt P68400 (P68400 whole entry, looked up): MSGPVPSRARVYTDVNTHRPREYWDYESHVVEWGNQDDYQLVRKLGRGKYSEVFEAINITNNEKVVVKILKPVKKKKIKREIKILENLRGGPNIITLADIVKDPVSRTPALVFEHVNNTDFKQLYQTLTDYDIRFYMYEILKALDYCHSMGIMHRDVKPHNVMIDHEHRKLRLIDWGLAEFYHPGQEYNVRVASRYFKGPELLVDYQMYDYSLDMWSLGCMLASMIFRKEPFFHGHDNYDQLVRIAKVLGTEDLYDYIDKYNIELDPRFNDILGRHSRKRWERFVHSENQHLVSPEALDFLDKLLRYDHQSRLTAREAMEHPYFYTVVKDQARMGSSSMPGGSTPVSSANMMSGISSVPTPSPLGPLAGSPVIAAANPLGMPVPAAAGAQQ
inactive: [1] -0.004 | [2] 0.012 | [3] -0.119 | [4] 0.034 | [5] 0.005

DENND6A (UniProt Q8IWF6)
inactive: [1] -0.101 | [2] -0.008 | [3] -0.026 | [4] 0.039 | [5] 0.023

CTNNBL1 (UniProt Q8WYA6)
inactive: [1] -0.003 | [2] 0 | [3] 0.004 | [4] -0.087 | [5] 0.073

CIAO2A (UniProt Q9H5X1)
Sequence of UniProt Q9H5X1 (Q9H5X1 whole entry, looked up): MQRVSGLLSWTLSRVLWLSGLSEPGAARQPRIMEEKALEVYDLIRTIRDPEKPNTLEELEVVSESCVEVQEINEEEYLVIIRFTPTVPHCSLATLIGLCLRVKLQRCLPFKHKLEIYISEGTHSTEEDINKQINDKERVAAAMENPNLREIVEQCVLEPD
inactive: [1] -0.049 | [2] 0.062 | [3] 0.023 | [4] -0.032 | [5] 0.064

DHRS3 (UniProt O75911)
inactive: [1] 0.073 | [2] 0.064 | [3] -0.091 | [4] 0.018 | [5] -0.004

DDX54 isoform 2 (UniProt Q8TDD1)
Sequence of UniProt Q8TDD1 (Q8TDD1 whole entry, looked up): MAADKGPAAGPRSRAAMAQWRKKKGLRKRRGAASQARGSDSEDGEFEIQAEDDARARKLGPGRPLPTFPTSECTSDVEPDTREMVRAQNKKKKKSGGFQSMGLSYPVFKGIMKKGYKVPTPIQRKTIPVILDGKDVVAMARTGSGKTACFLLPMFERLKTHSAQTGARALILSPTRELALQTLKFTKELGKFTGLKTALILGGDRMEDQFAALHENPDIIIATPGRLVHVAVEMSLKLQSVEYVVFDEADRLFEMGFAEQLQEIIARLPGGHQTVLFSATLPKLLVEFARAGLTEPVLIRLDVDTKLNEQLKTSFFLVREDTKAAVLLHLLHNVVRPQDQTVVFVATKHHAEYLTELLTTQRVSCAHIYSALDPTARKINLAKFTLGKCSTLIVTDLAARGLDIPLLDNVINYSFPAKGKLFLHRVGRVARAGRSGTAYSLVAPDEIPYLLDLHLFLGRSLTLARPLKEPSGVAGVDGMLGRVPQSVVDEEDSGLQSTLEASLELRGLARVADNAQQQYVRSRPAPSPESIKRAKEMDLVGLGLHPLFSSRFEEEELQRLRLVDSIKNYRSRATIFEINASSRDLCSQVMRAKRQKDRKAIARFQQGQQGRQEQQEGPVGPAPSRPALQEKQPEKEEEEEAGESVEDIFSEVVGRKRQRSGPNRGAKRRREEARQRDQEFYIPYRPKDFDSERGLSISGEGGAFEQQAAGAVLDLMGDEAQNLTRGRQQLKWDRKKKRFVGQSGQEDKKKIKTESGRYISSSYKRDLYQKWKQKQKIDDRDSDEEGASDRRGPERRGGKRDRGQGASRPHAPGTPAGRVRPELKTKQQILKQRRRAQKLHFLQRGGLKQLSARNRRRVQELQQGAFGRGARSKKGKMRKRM
inactive: [1] -0.131 | [2] 0.041 | [3] 0.09 | [4] 0.052 | [5] 0.008

DEF6 (UniProt Q9H4E7)
inactive: [1] -0.061 | [2] -0.05 | [3] -0.027 | [4] 0.036 | [5] -0.037

CHUK (UniProt O15111)
inactive: [1] -0.02 | [2] 0.032 | [3] 0 | [4] -0.026 | [5] 0.015

COG3 (UniProt Q96JB2)
inactive: [1] -0.03 | [2] -0.015 | [3] 0.016 | [4] 0.033 | [5] 0.019

CMPK2 (UniProt Q5EBM0)
inactive: [1] 0.008 | [2] 0.091 | [3] -0.024 | [4] 0.039 | [5] -0.098
